“And” between values parts separate entries of the source, which are not always exact repeats. Equal values may be shown once. Where a structure was tested more than once in an assay, its records may differ in their call. The source made the active and inactive calls. How the source made its calls: active means hit-call score of the fitted dose curve at least 0.9, where 1 is the maximum; inactive means score below 0.9.
Assays:
[1] = ATG_GLI_CIS: Attagene CIS-FACTORIAL HepG2 Assay for human Zinc Finger Protein GLI1 (AID 2282945); conditions: HepG2, Attagene cis-factorial reporter mRNA, GLI element; actives raise or lower the signal
Procedure, shortened: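 Transiently transfected HepG2 cells report endogenous transcription factor activity via cis-element-driven reporter units. After 24 h compound exposure, reporter mRNA was measured by RT-PCR with capillary electrophoresis; bidirectional fitting against DMSO baseline.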

[2] = biological target: Bile acid receptor (Homo sapiens) (UniProt Q96RI1); assay: ATG_IR1_CIS: Attagene CIS-FACTORIAL HepG2 Assay for human Nuclear Receptor Subfamily 1 Group H Member 4 (NR1H4), IR1 submotif (AID 2282946); conditions: IR1 reporter transcription, actives raise or lower the signal
Procedure, shortened: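 HepG2 cells transiently transfected with multiple cis-promoter-driven reporter units to measure endogenous transcription factor activity; 24 h exposure. Reporter mRNA read by RT-PCR, FAM labelling, HpaI digestion and capillary electrophoresis. Bidirectional fit versus DMSO.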

[3] = ATG_GRE_CIS: Attagene CIS-FACTORIAL HepG2 Assay for human Glucocorticoid Response Elements (GRE) (AID 2282947); conditions: HepG2 GRE cis-reporter, Attagene multiplex mRNA; actives raise or lower the signal
Procedure, shortened: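 Transiently transfected HepG2 cells carrying GRE cis-reporter units (endogenous TF activity) dosed 24 h; reporter mRNA quantified by RT-PCR, 6-FAM labelling, HpaI digestion and capillary electrophoresis. Bidirectional fit versus DMSO baseline.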

[4] = ATG_ISRE_CIS: Attagene CIS-FACTORIAL HepG2 Assay for human Interferon Regulatory Factor 1 (IRF1) binding to an Interferon-Stimulated Response Element (ISRE) (AID 2282948); conditions: HepG2 ISRE cis-reporter (Attagene), mRNA transcription readout; actives raise or lower the signal
Procedure, shortened: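 Quantitation relies on labelled RT-PCR fragments separated by capillary electrophoresis. Human HepG2 cells bearing cis-promoter reporter constructs were treated 24 h; DMSO served as baseline for bidirectional fitting.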

[5] = ATG_M_32_CIS: Attagene CIS-FACTORIAL HepG2 Assay for M32 Transcription Factor (Internal Marker) (AID 2282949); conditions: HepG2 Attagene cis-factorial M32 reporter, mRNA; actives raise or lower the signal;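 further: background control marker of the multiplexed CIS panel rather than a real target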
Procedure, shortened: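 Fluorescent capillary electrophoresis peaks of HpaI-digested, FAM-labelled RT-PCR reporter products give the signal. Source: transiently transfected human liver HepG2 cells, 24 h after chemical dosing; bidirectional fitting against DMSO.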

[6] = ATG_M_06_CIS: Attagene CIS-FACTORIAL HepG2 Assay for M06 Transcription Factor (Internal Marker) (AID 2282950); conditions: HepG2 Attagene CIS-FACTORIAL M06 internal marker reporter; actives raise or lower the signal
Procedure, shortened: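 Cells (HepG2, transiently carrying cis-driven reporter units) receive chemical for 24 h before RNA isolation. Reporter cDNA is PCR-amplified, FAM-labelled by primer extension, HpaI-digested and sized on a capillary analyser.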

[7] = biological target: Hepatocyte nuclear factor 6 (Homo sapiens) (UniProt Q9UBC0); assay: ATG_HNF6_CIS: Attagene CIS-FACTORIAL HepG2 Assay for human Hepatocyte Nuclear Factor 6 (HNF6) (AID 2282952); conditions: HepG2 Attagene cis-factorial HNF6 reporter transcription; actives raise or lower the signal
Procedure, shortened: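 HepG2, transient MRTU transfection (cis promoters); 24 h chemical exposure; total RNA → oligo(dT) RT → PCR → 6-FAM labelling → HpaI cut → CE; bidirectional fit vs DMSO.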

[8] = biological target: Heat shock factor protein 1 (Homo sapiens) (UniProt Q00613); assay: ATG_HSE_CIS: Attagene CIS-FACTORIAL HepG2 Assay for human Heat Shock Transcription Factor 1 (HSE) (AID 2282953); conditions: HepG2 HSE cis-reporter, Attagene RNA transcription; actives raise or lower the signal
Procedure, shortened: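 Liver-derived HepG2 cells carry transiently introduced multiple reporter units governed by cis promoters. Reporter RNA measured 24 h post-dose through reverse transcription, PCR amplification, fluorescent labelling and capillary electrophoresis, normalised to DMSO.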

[9] = ATG_MRE_CIS: Attagene CIS-FACTORIAL HepG2 Assay for human Metal Responsive Element (MRE) (AID 2282954); conditions: HepG2 MRE cis-reporter transcription, Attagene multiplex; actives raise or lower the signal
Procedure, shortened: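 HepG2 cells transiently transfected with cis-element-driven reporter units; mRNA measured 24 h after dosing. Reporter transcripts quantified by RT-PCR, FAM labelling, HpaI digestion and capillary electrophoresis; bidirectional fit versus DMSO.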

[10] = ATG_PBREM_CIS: Attagene CIS-FACTORIAL HepG2 Assay for human Phenobarbital-responsive Enhancer Module (PBREM) (AID 2282955); conditions: HepG2 PBREM cis-reporter, Attagene multiplexed transcription; actives raise or lower the signal
Procedure, shortened: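 Transfected liver-derived HepG2 cells exposed 24 h; PBREM reporter transcript quantified via RT-PCR and capillary electrophoresis, with activity in either direction referenced to DMSO.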

[11] = biological target: Paired box protein Pax-6 (Homo sapiens) (UniProt P26367); assay: ATG_Pax6_CIS: Attagene CIS-FACTORIAL HepG2 Assay for human Paired Box 6 (PAX6) (AID 2282956); conditions: HepG2 CIS-FACTORIAL PAX6 reporter transcription, RNA readout; actives raise or lower the signal
Procedure, shortened: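 After twenty-four hours of chemical exposure, transfected HepG2 cells are harvested for RNA. Cis-promoter reporter transcripts are amplified, fluorescently labelled and sized by capillary electrophoresis, with gain and loss of signal scored against DMSO.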

[12] = ATG_PXRE_CIS: Attagene CIS-FACTORIAL HepG2 Assay for human Pregnane X Receptor Element (PXRE) (AID 2282957); conditions: HepG2 Attagene CIS-FACTORIAL PXRE reporter, mRNA; actives raise or lower the signal
Procedure, shortened: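 Transfect HepG2 with MRTUs (cis promoter elements); dose chemical, incubate 24 h; isolate RNA, RT with oligo(dT), PCR, 6-FAM label, HpaI cut, CE. Gain/loss fit vs DMSO.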

[13] = ATG_RORE_CIS: Attagene CIS-FACTORIAL HepG2 Assay for human RAR-related Orphan Receptor Element (RORE) (AID 2282959); conditions: HepG2 Attagene cis-factorial RORE reporter, mRNA; actives raise or lower the signal
Procedure, shortened: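 Transiently transfected HepG2 reporter cells were treated 24 h. Reporter transcripts were detected by RT-PCR and capillary electrophoresis, with bidirectional fitting against DMSO.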

[14] = ATG_Sox_CIS: Attagene CIS-FACTORIAL HepG2 Assay for human SRY-box transcription factor (SOX) (AID 2282960); conditions: HepG2 Attagene cis-factorial SOX reporter, mRNA; actives raise or lower the signal
Procedure, shortened: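 Gain- or loss-of-signal endpoint, fitted bidirectionally with DMSO as negative control. Based on reporter mRNA from transfected HepG2 cells harvested 24 h post-treatment and quantified via RT-PCR and capillary electrophoresis.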

[15] = biological target: Transcription factor Sp1 (Homo sapiens) (UniProt P08047); assay: ATG_Sp1_CIS: Attagene CIS-FACTORIAL HepG2 Assay for human Specificity Protein 1 (Sp1) (AID 2282961); conditions: HepG2 Sp1 cis-reporter transcription, actives raise or lower the signal
Procedure, shortened: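 Endpoint reflects endogenous Sp1 transcriptional activity, not an exogenous fusion protein: HepG2 cells with transfected cis-regulated reporters, 24 h dosing, RT-PCR/capillary electrophoresis mRNA read-out, DMSO-normalised bidirectional fit.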

[16] = biological target: Signal transducer and activator of transcription 3 (Homo sapiens) (UniProt P40763); assay: ATG_STAT3_CIS: Attagene CIS-FACTORIAL HepG2 Assay for human Signal Transducer and Activator of Transcription 3 (STAT3) (AID 2282963); conditions: HepG2, Attagene cis-factorial STAT3 reporter transcription; actives raise or lower the signal
Procedure, shortened: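 HepG2 cells transiently transfected with multiple cis-element-driven reporter units report endogenous transcription factor activity. After 24 h compound exposure, reporter mRNA is measured by RT-PCR, 6-FAM labelling, HpaI digestion and capillary electrophoresis. Fitted bidirectionally versus DMSO.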

[17] = ATG_TA_CIS: Attagene CIS-FACTORIAL HepG2 Assay for human TA Basal Promoter (AID 2282964); conditions: HepG2 Attagene CIS-factorial TA basal promoter reporter; actives raise or lower the signal
Procedure, shortened: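 Background internal-marker endpoint from a 52-component HepG2 cis-reporter panel. Cells treated 24 h; reporter transcripts quantified via RT-PCR and CE fluorescence against DMSO baseline.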

[18] = biological target: Hypoxia-inducible factor 1-alpha (Homo sapiens) (UniProt Q16665); assay: ATG_HIF1a_CIS: Attagene CIS-FACTORIAL HepG2 Assay for human Hypoxia Inducible Factor 1 (HIF1A) (AID 2282951); conditions: HepG2 Attagene cis-factorial HIF1a reporter transcription; actives raise or lower the signal
Procedure, shortened: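 Dosed 24 h, transfected HepG2 cells yielded total RNA whose reporter transcripts were RT-PCR-amplified and sized by capillary electrophoresis using fluorescent labelling; DMSO defined baseline, with gain and loss of signal both fitted.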

[19] = ATG_SREBP_CIS: Attagene CIS-FACTORIAL HepG2 Assay for human Sterol Regulatory Element Binding (SREBP) (AID 2282962); conditions: HepG2 Attagene cis-factorial SREBP reporter, mRNA; actives raise or lower the signal
Procedure, shortened: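 Twenty-four hours after chemical dosing of transfected HepG2 cultures, reporter RNA was converted to cDNA, amplified, end-labelled with 6-FAM and resolved by capillary electrophoresis. Responses were fitted relative to DMSO.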

[20] = ATG_PPRE_CIS: Attagene CIS-FACTORIAL HepG2 Assay for human Peroxisome Proliferator-activated Response Element (PPRE) (AID 2282958); conditions: HepG2 PPRE cis-element reporter, Attagene transcription factor profiling; actives raise or lower the signal
Procedure, shortened: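 Measured endpoint: PPRE-controlled reporter mRNA, detected by RT-PCR and capillary electrophoresis fluorescence, from transiently transfected HepG2 cells 24 h after dosing. Curves fitted in both directions using DMSO baseline.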

Paired box protein Pax-6 (Homo sapiens), sequence (P26367 whole entry, looked up): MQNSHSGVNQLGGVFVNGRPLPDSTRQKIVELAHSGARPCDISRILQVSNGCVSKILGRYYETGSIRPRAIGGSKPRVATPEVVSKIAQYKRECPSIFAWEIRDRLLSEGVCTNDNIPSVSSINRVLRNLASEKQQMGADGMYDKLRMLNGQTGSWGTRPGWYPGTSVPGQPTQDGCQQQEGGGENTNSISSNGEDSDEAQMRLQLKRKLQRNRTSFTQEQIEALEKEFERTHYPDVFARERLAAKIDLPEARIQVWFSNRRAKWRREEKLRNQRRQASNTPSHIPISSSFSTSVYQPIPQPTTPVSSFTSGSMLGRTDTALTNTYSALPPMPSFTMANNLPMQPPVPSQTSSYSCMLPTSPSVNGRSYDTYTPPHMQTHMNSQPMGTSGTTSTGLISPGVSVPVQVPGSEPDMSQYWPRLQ
Signal transducer and activator of transcription 3 (Homo sapiens), sequence (P40763 whole entry, looked up): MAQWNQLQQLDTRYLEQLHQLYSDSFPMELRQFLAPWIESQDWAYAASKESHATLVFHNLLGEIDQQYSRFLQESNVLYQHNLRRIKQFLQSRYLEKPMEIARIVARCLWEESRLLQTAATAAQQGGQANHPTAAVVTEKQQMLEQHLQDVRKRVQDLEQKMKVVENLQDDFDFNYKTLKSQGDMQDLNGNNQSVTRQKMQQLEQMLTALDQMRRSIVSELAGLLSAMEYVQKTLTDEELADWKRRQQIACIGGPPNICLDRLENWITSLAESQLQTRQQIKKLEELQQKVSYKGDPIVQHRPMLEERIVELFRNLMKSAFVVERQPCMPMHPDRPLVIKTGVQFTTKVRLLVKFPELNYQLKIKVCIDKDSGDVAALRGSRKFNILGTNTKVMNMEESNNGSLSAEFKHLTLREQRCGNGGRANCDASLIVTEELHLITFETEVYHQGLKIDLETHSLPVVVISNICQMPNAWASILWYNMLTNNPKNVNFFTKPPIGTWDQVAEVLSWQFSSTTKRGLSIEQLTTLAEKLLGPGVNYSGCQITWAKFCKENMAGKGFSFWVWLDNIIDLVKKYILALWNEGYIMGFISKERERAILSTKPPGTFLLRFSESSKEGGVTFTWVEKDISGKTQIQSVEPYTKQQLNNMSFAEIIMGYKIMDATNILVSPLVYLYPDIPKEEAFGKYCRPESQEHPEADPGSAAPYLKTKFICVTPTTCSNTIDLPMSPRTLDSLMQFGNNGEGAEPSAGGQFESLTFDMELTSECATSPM
Heat shock factor protein 1 (Homo sapiens), sequence (Q00613 whole entry, looked up): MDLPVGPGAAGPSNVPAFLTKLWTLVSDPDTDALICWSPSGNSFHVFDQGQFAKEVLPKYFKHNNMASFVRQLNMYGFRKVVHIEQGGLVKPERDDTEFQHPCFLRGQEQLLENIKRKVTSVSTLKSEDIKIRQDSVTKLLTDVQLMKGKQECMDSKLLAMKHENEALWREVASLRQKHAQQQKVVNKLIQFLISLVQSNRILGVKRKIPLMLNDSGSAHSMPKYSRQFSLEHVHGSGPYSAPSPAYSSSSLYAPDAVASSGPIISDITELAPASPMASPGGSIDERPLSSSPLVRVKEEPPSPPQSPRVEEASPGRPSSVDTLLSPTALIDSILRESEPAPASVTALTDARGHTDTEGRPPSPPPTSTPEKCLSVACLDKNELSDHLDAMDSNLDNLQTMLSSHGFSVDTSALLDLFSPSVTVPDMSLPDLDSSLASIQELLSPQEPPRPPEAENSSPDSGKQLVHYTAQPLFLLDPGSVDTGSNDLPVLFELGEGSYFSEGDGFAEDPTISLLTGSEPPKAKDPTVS
Bile acid receptor (Homo sapiens), sequence (Q96RI1 whole entry, looked up): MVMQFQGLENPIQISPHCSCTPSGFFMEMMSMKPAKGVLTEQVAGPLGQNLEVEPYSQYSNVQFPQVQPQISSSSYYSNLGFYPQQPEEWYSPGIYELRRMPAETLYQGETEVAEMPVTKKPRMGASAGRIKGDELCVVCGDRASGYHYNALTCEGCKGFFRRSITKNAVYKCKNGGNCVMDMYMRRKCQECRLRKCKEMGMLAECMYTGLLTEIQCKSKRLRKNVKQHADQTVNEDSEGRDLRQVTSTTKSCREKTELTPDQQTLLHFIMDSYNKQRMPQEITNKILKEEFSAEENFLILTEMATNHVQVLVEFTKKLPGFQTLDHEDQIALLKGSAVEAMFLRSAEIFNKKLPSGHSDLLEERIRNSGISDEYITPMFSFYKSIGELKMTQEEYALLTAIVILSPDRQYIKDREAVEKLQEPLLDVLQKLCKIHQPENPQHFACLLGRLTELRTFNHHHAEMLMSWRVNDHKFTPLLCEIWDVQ
Transcription factor Sp1 (Homo sapiens), sequence (P08047 whole entry, looked up, the tested form may be a part): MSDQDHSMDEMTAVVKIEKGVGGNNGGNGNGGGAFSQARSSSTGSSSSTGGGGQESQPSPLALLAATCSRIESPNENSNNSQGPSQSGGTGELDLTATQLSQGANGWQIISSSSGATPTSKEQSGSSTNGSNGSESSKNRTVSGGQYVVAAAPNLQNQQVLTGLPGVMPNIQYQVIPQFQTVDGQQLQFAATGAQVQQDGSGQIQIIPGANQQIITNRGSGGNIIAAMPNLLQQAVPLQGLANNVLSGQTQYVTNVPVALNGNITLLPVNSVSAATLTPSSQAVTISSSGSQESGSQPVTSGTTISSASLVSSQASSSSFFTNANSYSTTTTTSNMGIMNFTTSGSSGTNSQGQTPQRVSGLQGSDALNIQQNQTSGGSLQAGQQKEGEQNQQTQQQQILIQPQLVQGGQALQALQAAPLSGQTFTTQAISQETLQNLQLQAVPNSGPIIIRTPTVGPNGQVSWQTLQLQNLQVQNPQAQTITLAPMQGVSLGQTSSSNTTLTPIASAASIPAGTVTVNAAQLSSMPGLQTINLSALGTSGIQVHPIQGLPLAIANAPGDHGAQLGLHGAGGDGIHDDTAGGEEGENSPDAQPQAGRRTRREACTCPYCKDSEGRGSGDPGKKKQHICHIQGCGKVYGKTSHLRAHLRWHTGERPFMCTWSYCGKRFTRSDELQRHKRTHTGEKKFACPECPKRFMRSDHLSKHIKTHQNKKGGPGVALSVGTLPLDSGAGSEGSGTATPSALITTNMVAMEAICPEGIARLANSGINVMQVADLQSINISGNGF
Hepatocyte nuclear factor 6 (Homo sapiens), sequence (Q9UBC0 whole entry, looked up): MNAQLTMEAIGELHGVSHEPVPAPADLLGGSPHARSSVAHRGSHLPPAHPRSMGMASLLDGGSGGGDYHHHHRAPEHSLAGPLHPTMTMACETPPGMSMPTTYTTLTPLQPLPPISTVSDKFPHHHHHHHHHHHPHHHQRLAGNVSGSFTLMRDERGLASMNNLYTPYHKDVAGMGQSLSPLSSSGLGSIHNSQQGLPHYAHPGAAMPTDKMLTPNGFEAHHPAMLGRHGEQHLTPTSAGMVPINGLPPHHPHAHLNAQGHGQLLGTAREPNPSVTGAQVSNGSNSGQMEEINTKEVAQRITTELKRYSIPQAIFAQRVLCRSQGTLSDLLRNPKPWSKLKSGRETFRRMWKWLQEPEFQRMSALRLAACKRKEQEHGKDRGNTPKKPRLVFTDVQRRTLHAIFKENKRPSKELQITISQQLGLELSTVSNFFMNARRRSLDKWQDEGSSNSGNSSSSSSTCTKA
Hypoxia-inducible factor 1-alpha (Homo sapiens), sequence (Q16665 whole entry, looked up): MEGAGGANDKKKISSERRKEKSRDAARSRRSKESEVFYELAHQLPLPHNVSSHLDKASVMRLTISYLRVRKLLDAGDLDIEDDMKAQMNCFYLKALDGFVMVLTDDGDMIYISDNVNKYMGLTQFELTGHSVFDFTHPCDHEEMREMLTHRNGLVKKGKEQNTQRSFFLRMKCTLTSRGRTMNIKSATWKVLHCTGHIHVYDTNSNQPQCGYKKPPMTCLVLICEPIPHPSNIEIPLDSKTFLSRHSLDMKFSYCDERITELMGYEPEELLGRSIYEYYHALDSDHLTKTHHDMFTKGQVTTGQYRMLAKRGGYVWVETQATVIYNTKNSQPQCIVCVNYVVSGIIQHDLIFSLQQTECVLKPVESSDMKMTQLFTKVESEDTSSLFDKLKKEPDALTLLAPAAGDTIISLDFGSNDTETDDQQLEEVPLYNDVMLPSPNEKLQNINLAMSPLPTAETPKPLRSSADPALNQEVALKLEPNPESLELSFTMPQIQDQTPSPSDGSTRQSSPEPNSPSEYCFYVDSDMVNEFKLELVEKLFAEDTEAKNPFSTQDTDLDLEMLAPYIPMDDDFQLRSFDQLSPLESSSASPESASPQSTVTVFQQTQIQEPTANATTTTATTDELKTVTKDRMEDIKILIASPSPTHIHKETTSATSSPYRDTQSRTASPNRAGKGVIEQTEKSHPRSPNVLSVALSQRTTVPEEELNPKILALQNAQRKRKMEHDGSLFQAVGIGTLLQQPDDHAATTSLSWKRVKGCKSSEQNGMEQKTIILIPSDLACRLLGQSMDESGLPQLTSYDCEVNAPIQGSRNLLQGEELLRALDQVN

C[C@H](CCC(=O)O)[C@H]1CC[C@H]2[C@@H]3CC[C@@H]4C[C@H](O)CC[C@]4(C)[C@H]3CC[C@]12C
outcome [1]: inactive
outcome [2]: inactive
outcome [3]: inactive
AC50 [4]: 27.4 µM (active)
outcome [5]: inactive
outcome [6]: inactive
AC50 [7]: 146 µM (active)
AC50 [8]: 25.6 µM (active)
AC50 [9]: 26.4 µM (active)
outcome [10]: inactive
AC50 [11]: 27.5 µM (active)
AC50 [12]: 3.75 µM (active)
outcome [13]: inactive
outcome [14]: inactive
AC50 [15]: 168 µM (active)
outcome [16]: inactive
AC50 [17]: 25.3 µM (active)

CCCCCCCCOS(=O)(=O)O
outcome [1]: inactive
outcome [2]: inactive
outcome [3]: inactive
outcome [4]: inactive
outcome [5]: inactive
outcome [6]: inactive
outcome [18]: inactive
outcome [7]: inactive
outcome [8]: inactive
outcome [9]: inactive
outcome [10]: inactive
outcome [11]: inactive
outcome [12]: inactive
outcome [13]: inactive
outcome [14]: inactive
outcome [15]: inactive
outcome [19]: inactive
outcome [16]: inactive
outcome [17]: inactive

NC(=O)c1cccnc1
outcome [1]: inactive
outcome [2]: inactive
outcome [3]: inactive
outcome [4]: inactive
outcome [5]: inactive
outcome [6]: inactive
outcome [18]: inactive
outcome [7]: inactive
outcome [8]: inactive
outcome [9]: inactive
outcome [10]: inactive
outcome [11]: inactive
AC50 [12]: 32.3 µM (active)
outcome [20]: inactive
outcome [14]: inactive
outcome [15]: inactive
outcome [19]: inactive
outcome [16]: inactive
outcome [17]: inactive

CCCCCCOC(C)=O
outcome [1]: inactive
outcome [2]: inactive
outcome [3]: inactive
outcome [4]: inactive
outcome [5]: inactive
outcome [6]: inactive
outcome [18]: inactive
outcome [7]: inactive
outcome [9]: inactive
outcome [10]: inactive
outcome [11]: inactive
outcome [12]: inactive
outcome [20]: inactive
outcome [15]: inactive
outcome [19]: inactive
outcome [16]: inactive
outcome [17]: inactive

CCCCCC1CCC(=O)O1 (stereo not given)
outcome [1]: inactive
outcome [2]: inactive
outcome [3]: inactive
outcome [4]: inactive
outcome [5]: inactive
outcome [6]: inactive
outcome [18]: inactive
outcome [7]: inactive
outcome [8]: inactive
outcome [9]: inactive
outcome [11]: inactive
outcome [12]: inactive
outcome [13]: inactive
outcome [15]: inactive
outcome [19]: inactive
outcome [16]: inactive
outcome [17]: inactive

C=C(C)C(=O)OCCOCCOC(=O)C(=C)C
outcome [1]: inactive
outcome [2]: inactive
outcome [4]: inactive
outcome [5]: inactive
outcome [6]: inactive
outcome [18]: inactive
outcome [7]: inactive
outcome [8]: inactive
outcome [9]: inactive
outcome [10]: inactive
outcome [11]: inactive
outcome [12]: inactive
outcome [20]: inactive
outcome [14]: inactive
outcome [15]: inactive
outcome [19]: inactive
outcome [16]: inactive
outcome [17]: inactive

C#C[C@]1(O)CC[C@H]2[C@@H]3CCc4cc(O)ccc4[C@H]3CC[C@@]21C
AC50 [1]: 98.4 µM (active) and 72.2 µM (active) and 62.4 µM (active)
outcome [1]: inactive
AC50 [3]: 159 µM (active)
outcome [3]: inactive
AC50 [4]: 33.4 µM (active) and 27.3 µM (active)
outcome [4]: inactive
AC50 [5]: 161 µM (active)
outcome [5]: inactive
outcome [6]: inactive
AC50 [18]: 49 µM (active) and 67.4 µM (active)
outcome [18]: inactive
AC50 [7]: 58.1 µM (active) and 100 µM (active)
outcome [7]: inactive
AC50 [8]: 59.2 µM (active) [middle of 4 runs]
outcome [8]: inactive
AC50 [9]: 52.1 µM (active) [middle of 4 runs]
outcome [9]: inactive
outcome [11]: inactive
AC50 [12]: 3.19 µM (active) [middle of 4 runs]
outcome [12]: inactive
AC50 [14]: 130 µM (active) and 54.9 µM (active)
outcome [14]: inactive
AC50 [15]: 169 µM (active) and 44.8 µM (active)
outcome [15]: inactive
AC50 [16]: 68 µM (active) and 155 µM (active)
outcome [16]: inactive
AC50 [17]: 132 µM (active)
outcome [17]: inactive

Source: PubChem BioAssay (EPA / NIEHS)
